Assay [1] can be described thus: NCI Yeast Anticancer Drug Screen. Data for the rad50 strain (AID 155).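 Note: 0% = growth of vehicle-only cultures of the same strain.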 The settings on record: S. cerevisiae rad50 strain growth inhibition, active compounds read high. In outline:
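Cells are treated with compound, grown, and their growth is then scored against vehicle-only cultures of the same repair-deficient yeast strain.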

Assay [2] is described as follows: NCI Yeast Anticancer Drug Screen. Data for the mec2-1 strain (AID 157). Conditions: S. cerevisiae mec2-1 strain, active compounds read high. In outline:
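Test agents were screened against the mec2-1 yeast strain, with defined DNA repair or cell cycle alteration. Growth was scored as inhibition against vehicle-only controls.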

Assay [3] is described as follows: NCI Yeast Anticancer Drug Screen. Data for the sgs1 mgt1 strain (AID 161).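 Note: 0% = growth of cultures given vehicle only.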 Conditions: S. cerevisiae sgs1 mgt1 strain, active compounds read high. In outline:
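Mutant yeast exposed to compound; growth scored against vehicle-only wells.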

Assay [4] is described as follows: NCI Yeast Anticancer Drug Screen. Data for the cln2 rad14 strain (AID 165).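 Note: 0% = growth equal to vehicle treated cultures.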 Conditions: S. cerevisiae cln2 rad14 strain, active compounds read high. In outline: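 Growth of compound-exposed yeast (cln2 rad14 genotype) measured and expressed as inhibition relative to vehicle.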
A short description of assay [5]: NCI Yeast Anticancer Drug Screen. Data for the bub3 strain (AID 167). The settings on record: S. cerevisiae bub3 mutant strain, active compounds read high. In outline:
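Part of a panel of yeast mutants defective in DNA damage repair or cell cycle regulation. Each strain is grown with compound, and inhibition is calculated relative to solvent-treated cultures.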

Assay [6] is described as follows: NCI Yeast Anticancer Drug Screen. Data for the mlh1 rad18 strain (AID 175). The settings on record: S. cerevisiae mlh1 rad18 strain growth inhibition, active compounds read high. In outline: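 In this whole-cell yeast screen, a strain with altered DNA damage repair is challenged with compound, and its growth is measured against matched vehicle-treated controls.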
The mark [7] stands for this setting: at 5.0 µM (retest, dose inferred, filed as 0.5).
Where [8] appears, read: at 50.0 µM (retest, dose inferred, filed as 5.0).

This is part of a sample that, as a whole, favours compounds with a hit. Of some 79,000 tested, about 15% had one in any assay. Unmarked numbers belong to inactive results. Activity calls are given as the source filed them. Cut-off read from the data, not from the text of the source: active = growth inhibition above about 70%; inactive = the rest.

As to `CC(=O)Oc1cc2c(cc1OC(C)=O)OCC(c1ccccc1)C2` (stereo not given), the growth inhibition is 2% in assay [1] (setting [7]); 45% in assay [1] (setting [8]); 69.3% in assay [1] (at 50.0 µM); 5% in assay [2] (setting [7]); 48% in assay [2] (setting [8]); 56.3% in assay [2] (at 50.0 µM). Also, the growth inhibition is 4% in assay [3] (setting [7]); 60% in assay [3] (setting [8]); 76.5% (active) in assay [3] (at 50.0 µM); 3% in assay [4] (setting [7]); 20% in assay [4] (setting [8]); 35.9% in assay [4] (at 50.0 µM). The growth inhibition in assay [5] (setting [7]) was 41%; in assay [5] (setting [8]), 93% (active); in assay [5] (at 50.0 µM), 94.8% (active); in assay [6] (setting [7]), -10%; in assay [6] (setting [8]), 53%; in assay [6] (at 50.0 µM) it was 63.4%.

Turning to `Cc1ccc(NC(=O)c2cc3ccccc3c(N=Nc3cc(S(=O)(=O)O)ccc3O)c2O)c(C)c1`, the growth inhibition in assay [1] (setting [7]) is 33%; in assay [1] (setting [8]), 85% (active); in assay [1] (at 50.0 µM), 71.8% (active); in assay [2] (setting [7]), 33%; in assay [2] (setting [8]), 84% (active); in assay [2] (at 50.0 µM) it was 52.3%. Moreover, the growth inhibition in assay [3] (setting [7]) was 56%; in assay [3] (setting [8]), 92% (active); in assay [3] (at 50.0 µM) it was 78.7% (active); in assay [4] (setting [7]), 29%; in assay [4] (setting [8]) it was 43%; in assay [4] (at 50.0 µM), 59.9%. Moreover, the growth inhibition in assay [5] (setting [7]) is 50%; in assay [5] (setting [8]) it was 92% (active); in assay [5] (at 50.0 µM), 82.8% (active); in assay [6] (setting [7]) it was 57%; in assay [6] (setting [8]) it was 87% (active); in assay [6] (at 50.0 µM), 80.8% (active).

In the case of `CCOC1Oc2ccccc2-c2nc(SC)ncc21` (stereo not given), the growth inhibition was 23% in assay [1] (setting [7]); 20% in assay [1] (setting [8]); 75.4% (active) in assay [1] (at 50.0 µM); 14% in assay [2] (setting [7]); 20% in assay [2] (setting [8]); 19.9% in assay [2] (at 50.0 µM). The growth inhibition in assay [3] (setting [7]) was 18%; in assay [3] (setting [8]), 21%; in assay [3] (at 50.0 µM), 36.6%; in assay [4] (setting [7]), 26%; in assay [4] (setting [8]) it was 18%; in assay [4] (at 50.0 µM), 15.9%. Moreover, the growth inhibition in assay [5] (setting [7]) is 28%; in assay [5] (setting [8]) it was 55%; in assay [5] (at 50.0 µM) it was 47.6%; in assay [6] (setting [7]) it was 17%; in assay [6] (setting [8]), 19%; in assay [6] (at 50.0 µM), 43.9%.

Take `O=C1c2ccccc2C(=O)c2sc(Nc3ccc(Cl)cc3)nc21`: the growth inhibition in assay [1] (setting [7]) is 79% (active); in assay [1] (setting [8]), 97% (active); in assay [1] (at 50.0 µM) it was 90.5% (active); in assay [2] (setting [7]), 84% (active); in assay [2] (setting [8]), 99% (active); in assay [2] (at 50.0 µM), 92.9% (active). Moreover, the growth inhibition was 97% (active) in assay [3] (setting [7]); 99% (active) in assay [3] (setting [8]); 93.8% (active) in assay [3] (at 50.0 µM); 58% in assay [4] (setting [7]); 98% (active) in assay [4] (setting [8]); 88.8% (active) in assay [4] (at 50.0 µM). Further, the growth inhibition in assay [5] (setting [7]) is 98% (active); in assay [5] (setting [8]), 99% (active); in assay [5] (at 50.0 µM) it was 91.6% (active); in assay [6] (setting [7]), 85% (active); in assay [6] (setting [8]), 98% (active); in assay [6] (at 50.0 µM), 91.2% (active).

With `Nc1nc(N)c2cc(S(=O)c3ccc4ccccc4c3)ccc2n1` (stereo not given), the growth inhibition in assay [1] (setting [7]) was 4%; in assay [1] (setting [8]), 17%; in assay [1] (at 50.0 µM) it was 24.2%; in assay [2] (setting [7]), 29%; in assay [2] (setting [8]) it was 64%; in assay [2] (at 50.0 µM) it was 79.2% (active). For the same compound, the growth inhibition in assay [3] (setting [7]) was 2%; in assay [3] (setting [8]), 9%; in assay [3] (at 50.0 µM), 19.5%; in assay [4] (setting [7]) it was -1%; in assay [4] (setting [8]), -18%; in assay [4] (at 50.0 µM) it was -42.4%. Also, the growth inhibition in assay [5] (setting [7]) was -21%; in assay [5] (setting [8]), -19%; in assay [5] (at 50.0 µM), -13.9%; in assay [6] (setting [7]), -4%; in assay [6] (setting [8]), 3%; in assay [6] (at 50.0 µM), 13.5%.

Take `Cc1cc(N)c2c(c1O)C(=O)c1ccccc1C2=O`: the growth inhibition in assay [1] (setting [7]) is -2%; in assay [1] (setting [8]), 47%; in assay [1] (at 50.0 µM) it was 7.5%; in assay [2] (setting [7]), -1%; in assay [2] (setting [8]), 26%; in assay [2] (at 50.0 µM), 7.35%. Moreover, the growth inhibition in assay [3] (setting [7]) was -5%; in assay [3] (setting [8]) it was 39%; in assay [3] (at 50.0 µM), -0.6%; in assay [4] (setting [7]), 0%; in assay [4] (setting [8]), 21%; in assay [4] (at 50.0 µM), 25.1%. Moreover, the growth inhibition in assay [5] (setting [7]) was -5%; in assay [5] (setting [8]), 42%; in assay [5] (at 50.0 µM) it was 20.8%; in assay [6] (setting [7]), -3%; in assay [6] (setting [8]), 47%; in assay [6] (at 50.0 µM) it was 18.2%.

As for `Cc1ccc(C(=Nc2ccccc2)N=P(c2ccccc2)(c2ccccc2)c2ccccc2)cc1`, the growth inhibition in assay [1] (setting [7]) is 56%; in assay [1] (setting [8]), 98% (active); in assay [1] (at 50.0 µM) it was 90.6% (active); in assay [2] (setting [7]), 45%; in assay [2] (setting [8]), 99% (active); in assay [2] (at 50.0 µM) it was 91.9% (active). Moreover, the growth inhibition in assay [3] (setting [7]) is 46%; in assay [3] (setting [8]), 100% (active); in assay [3] (at 50.0 µM), 90.5% (active); in assay [4] (setting [7]), 39%; in assay [4] (setting [8]), 99% (active); in assay [4] (at 50.0 µM), 89.5% (active). The growth inhibition in assay [5] (setting [7]) is 45%; in assay [5] (setting [8]) it was 99% (active); in assay [5] (at 50.0 µM) it was 88.2% (active); in assay [6] (setting [7]) it was 61%; in assay [6] (setting [8]), 99% (active); in assay [6] (at 50.0 µM) it was 91.5% (active).

Consider `c1coc(C2=Nc3cccc4cccc(c34)N2)c1`, for which the growth inhibition was 6% in assay [1] (setting [7]); 84% (active) in assay [1] (setting [8]); 50.5% in assay [1] (at 50.0 µM); 5% in assay [2] (setting [7]); 62% in assay [2] (setting [8]); 10.3% in assay [2] (at 50.0 µM). Also, the growth inhibition in assay [3] (setting [7]) was 36%; in assay [3] (setting [8]) it was 81% (active); in assay [3] (at 50.0 µM), 76.7% (active); in assay [4] (setting [7]), 4%; in assay [4] (setting [8]) it was 65%; in assay [4] (at 50.0 µM) it was 32.5%. Besides, the growth inhibition in assay [5] (setting [7]) is 5%; in assay [5] (setting [8]), 94% (active); in assay [5] (at 50.0 µM), 36.4%; in assay [6] (setting [7]), -13%; in assay [6] (setting [8]), 96% (active); in assay [6] (at 50.0 µM), 54.6%.

For `COc1ccc(/C=C/c2c[n+]([O-])ccc2[N+](=O)[O-])cc1`, the growth inhibition was 14% in assay [1] (setting [7]); 95% (active) in assay [1] (setting [8]); 77% (active) in assay [1] (at 50.0 µM); 18% in assay [2] (setting [7]); 97% (active) in assay [2] (setting [8]); 72.2% (active) in assay [2] (at 50.0 µM). Besides, the growth inhibition in assay [3] (setting [7]) was 37%; in assay [3] (setting [8]) it was 96% (active); in assay [3] (at 50.0 µM) it was 63.9%; in assay [4] (setting [7]), 12%; in assay [4] (setting [8]) it was 95% (active); in assay [4] (at 50.0 µM), 38.4%. The growth inhibition in assay [5] (setting [7]) is 9%; in assay [5] (setting [8]), 97% (active); in assay [5] (at 50.0 µM), 9.35%; in assay [6] (setting [7]), 46%; in assay [6] (setting [8]), 96% (active); in assay [6] (at 50.0 µM) it was 98% (active).

As for `CCOc1ccc2c(c1)[n+]([O-])c(-c1ccc(Cl)cc1)c(N)[n+]2[O-]`, the growth inhibition was 24% in assay [1] (setting [7]); 99% (active) in assay [1] (setting [8]); 99.2% (active) in assay [1] (at 50.0 µM); 23% in assay [2] (setting [7]); 99% (active) in assay [2] (setting [8]); 98.2% (active) in assay [2] (at 50.0 µM). Moreover, the growth inhibition was 50% in assay [3] (setting [7]); 100% (active) in assay [3] (setting [8]); 99.3% (active) in assay [3] (at 50.0 µM); 34% in assay [4] (setting [7]); 98% (active) in assay [4] (setting [8]); 98.8% (active) in assay [4] (at 50.0 µM). Further, the growth inhibition in assay [5] (setting [7]) is 63%; in assay [5] (setting [8]), 99% (active); in assay [5] (at 50.0 µM), 99.2% (active); in assay [6] (setting [7]), 68%; in assay [6] (setting [8]), 99% (active); in assay [6] (at 50.0 µM), 98.8% (active).

These data come from PubChem BioAssay (NCI).
